Screens as filed in PubChem BioAssay.
The full list was thinned out, with hits kept by preference.
IDE exosite FP: exo-site inhibitors of human insulin-degrading enzyme; P14735; purified IDE, FL-6b probe fluorescence polarization; hits give low values; z-score at 20 µM; hit rate 6.3% among 17,000; AID 1259349;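 active = z-score of -3 or lower, meaning strong loss of probe binding signal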;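 also: His-tagged human IDE residues 42-1019 made in E. coli with 30 nM FL-6b probe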
Target sequence (P14735 42-1019 limits assumed): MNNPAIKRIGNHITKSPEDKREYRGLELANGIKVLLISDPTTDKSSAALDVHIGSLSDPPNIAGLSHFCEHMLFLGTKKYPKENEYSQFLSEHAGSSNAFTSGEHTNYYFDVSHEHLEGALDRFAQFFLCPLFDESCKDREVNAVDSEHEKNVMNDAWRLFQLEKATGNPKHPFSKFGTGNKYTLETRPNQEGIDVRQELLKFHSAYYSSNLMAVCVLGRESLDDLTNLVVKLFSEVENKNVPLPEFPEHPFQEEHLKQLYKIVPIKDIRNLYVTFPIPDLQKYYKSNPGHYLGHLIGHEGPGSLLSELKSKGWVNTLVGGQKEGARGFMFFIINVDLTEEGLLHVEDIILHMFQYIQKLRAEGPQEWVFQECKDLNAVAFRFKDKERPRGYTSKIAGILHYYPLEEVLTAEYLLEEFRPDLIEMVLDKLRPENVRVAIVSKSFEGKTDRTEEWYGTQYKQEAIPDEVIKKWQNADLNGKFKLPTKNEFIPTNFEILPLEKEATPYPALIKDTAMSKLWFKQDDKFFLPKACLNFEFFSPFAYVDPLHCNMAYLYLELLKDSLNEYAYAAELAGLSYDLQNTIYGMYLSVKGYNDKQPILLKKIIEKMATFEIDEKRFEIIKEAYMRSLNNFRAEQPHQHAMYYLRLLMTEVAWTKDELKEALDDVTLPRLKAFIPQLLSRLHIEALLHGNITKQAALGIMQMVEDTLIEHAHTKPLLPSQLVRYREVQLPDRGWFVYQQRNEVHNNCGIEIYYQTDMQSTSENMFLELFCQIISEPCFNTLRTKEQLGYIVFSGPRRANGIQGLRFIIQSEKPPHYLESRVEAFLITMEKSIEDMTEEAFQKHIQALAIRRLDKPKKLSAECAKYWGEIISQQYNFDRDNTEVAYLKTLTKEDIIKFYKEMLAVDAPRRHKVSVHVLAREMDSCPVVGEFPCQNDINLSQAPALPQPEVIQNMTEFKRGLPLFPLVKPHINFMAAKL
Starred values were filed as active, the others as inactive.

SMILES	IDE exosite FP
CC(C)NC(=O)N1CCCCN2[C@H](CO)[C@H](c3ccc(C#CC4CC4)cc3)[C@H]2C1	-1.7
COc1cccc(C#Cc2ccc([C@@H]3[C@@H](CO)N4C(=O)CN(S(=O)(=O)c5ccccc5C)C[C@@H]34)cc2)c1	0.34
CN(C)CC(=O)N1[C@H](CO)[C@@H](c2ccc(-c3ccccc3F)cc2)[C@@H]1C#N	-3.4*
N#C[C@H]1[C@H](c2ccc(-c3ccccc3F)cc2)[C@@H](CO)N1C(=O)C1CCC1	2.2
CC(C)(O)C#Cc1ccc([C@@H]2[C@@H](CO)N3CCCCN(C(=O)c4cccc(F)c4)C[C@@H]23)cc1	1.5
COc1cccc(-c2ccc(C3[C@@H]4CN(C(=O)c5ccc(F)cc5)C[C@H]3N4)cc2)c1 (some centres not stated)	1.8
CN1C(=O)c2cc(NC(=O)c3cccc(F)c3)ccc2OC[C@H]2O[C@H](CC(=O)NCC3CCCCC3)CC[C@@H]21	-1.7
Cc1noc(C)c1S(=O)(=O)Nc1ccc2c(c1)CC(=O)N([C@@H](C)CO)C[C@H](C)[C@@H](CN(C)Cc1ccc(Oc3ccccc3)cc1)O2	-4.3*
C/C=C/c1ccccc1[C@@H]1[C@@H](C#N)N(C(=O)CN2CCOCC2)[C@H]1CO	-1.6
O=C(Nc1ccccc1F)N1CC(=O)N2[C@H](C1)[C@H](c1ccc(C#Cc3ccccc3)cc1)[C@@H]2CO	-4.1*
COCC#Cc1ccc([C@H]2[C@@H](CO)N3C(=O)CN(C(=O)Nc4cc(F)ccc4F)C[C@H]23)cc1	0.33
CC(C)C#Cc1ccc([C@@H]2[C@H](C#N)N(C(=O)C3CC3)[C@H]2CO)cc1	3.1
O=C(Nc1ccc2c(c1)[C@H]1C[C@@H](CC(=O)N3CCc4ccccc4C3)O[C@@H](CO)[C@H]1O2)c1ccc2c(c1)OCO2	-1
COCC#Cc1ccc([C@@H]2[C@H](CO)N3CCCCN(S(=O)(=O)c4ccccc4F)C[C@@H]23)cc1	-4.5*
O=C(CN1CCOCC1)N1CC(=O)N2[C@@H](CO)[C@H](c3ccc(-c4cccc(F)c4)cc3)[C@@H]2C1	-0.23
O=C(C[C@H]1CC[C@H]2[C@@H](COC[C@H](O)CN2Cc2cc(F)cc(F)c2)O1)Nc1nccs1	-2.7
Cc1cccc(-c2ccc([C@@H]3[C@H](CO)N4C(=O)CN(C(=O)c5cccnc5)C[C@@H]34)cc2)c1	-6.3*
C[C@H]1CC(=O)NCC/C=C\C[C@H](c2cccc(Cl)c2)NC1=O	-1
C/C=C/c1ccc([C@H]2[C@@H](CNC(C)C)N(Cc3cccnc3)[C@H]2CO)cc1	5.6
O=C(CN1CCOCC1)N1CCCCN2[C@@H](CO)[C@@H](c3ccc(C#Cc4ccccc4)cc3)[C@@H]2C1	-5.5*
O=C(NC1CCCC1)N1CCCCN2[C@H](C1)[C@H](c1ccc(-c3ccccc3)cc1)[C@@H]2CO	-2.1
COc1ccccc1-c1ccc([C@H]2[C@H](C#N)N(C(=O)C3CC3)[C@H]2CO)cc1	-10*
CS(=O)(=O)N1CCCCN2[C@H](CO)[C@@H](c3ccc(C#Cc4ccccn4)cc3)[C@H]2C1	-1.8
CCC(=O)N1CC(=O)N2[C@H](C1)[C@H](c1ccc(-c3cccc(C(=O)N(C)C)c3)cc1)[C@@H]2CO	4.7
O=C(Nc1ccccc1)N1CC(=O)N2[C@H](CO)[C@@H](c3ccc(-c4ccc(F)cc4)cc3)[C@@H]2C1	2.1
SMILES	IDE exosite FP
O=C(NC1CCCCC1)N1CC(=O)N2[C@H](CO)[C@@H](c3ccc(-c4ccncc4)cc3)[C@H]2C1	-0.66
O=C(NC1CCCC1)N1CC(=O)N2[C@H](CO)[C@@H](c3ccc(/C=C/c4ccccc4)cc3)[C@@H]2C1	0.29
COC(=O)c1ccc(CN2CC(=O)N3[C@@H](CO)[C@H](c4ccc(-c5ccccc5F)cc4)[C@@H]3C2)cc1	1.6
N#C[C@@H]1[C@H](c2ccccc2-c2cccc(F)c2)[C@H](CO)N1C(=O)c1cccnc1	-0.45
Cc1cccc(S(=O)(=O)N2CCCCN3[C@H](CO)[C@H](c4ccc(-c5ccncc5)cc4)[C@H]3C2)c1	1.5
O=C(C[C@@H]1C=C[C@@H](NC(=O)C2CCC2)[C@H](CO)O1)NC1CCCCC1	-0.13
COc1ccccc1-c1ccccc1[C@@H]1[C@@H](C#N)N(C(=O)CN(C)C)[C@@H]1CO	-0.39
CCS(=O)(=O)N1CC2(CN(C(=O)c3ccc(F)cc3)[C@H](CO)c3[nH]c4cc(OC)ccc4c32)C1	-0.7
CCCC#Cc1ccc([C@H]2[C@H](CO)N3CCCCN(Cc4cncnc4)C[C@@H]23)cc1	2.3
COc1ccccc1C#Cc1ccc([C@@H]2[C@@H](C#N)N(C(=O)C3CCC3)[C@H]2CO)cc1	-4.8*
COc1ccccc1C#Cc1ccc([C@H]2[C@@H](CO)N3CCCCN(CCC(F)(F)F)C[C@H]23)cc1	-12*
CCS(=O)(=O)N1CC2(C1)[C@H](c1ccccc1)[C@H](CO)N2C(=O)c1ccccc1	1.1
COc1ccc(C#Cc2ccc([C@H]3[C@H]4CN(C(=O)Nc5ccccc5F)CCCCN4[C@H]3CO)cc2)cc1	3
OC[C@@H]1[C@@H](c2ccc(-c3cccnc3)cc2)[C@@H]2CN(Cc3ccccn3)CCCCN12	-2.9
CN(C[C@H]1[C@H](c2ccccc2)[C@@H](CO)N1CC1CC1)C(=O)c1cccc(F)c1	0.66
O=C(C1CCC1)N1CC(=O)N2[C@H](C1)[C@H](c1ccc(-c3ccccc3F)cc1)[C@@H]2CO	-0.87
CC(C)C#Cc1ccc([C@@H]2[C@@H](CO)N3CCCCN(C(=O)NC(C)C)C[C@H]23)cc1	0.57
N#C[C@@H]1[C@@H](c2ccccc2-c2cccc(F)c2)[C@H](CO)N1C(=O)C1CCCCC1	2.7
CS(=O)(=O)N1[C@@H](CO)[C@@H](c2ccccc2)C12CN(Cc1cc(F)ccc1F)C2	-0.12
O=C(Cc1ccccn1)N1CC(=O)N2[C@H](CO)[C@@H](c3ccc(-c4ccccc4)cc3)[C@H]2C1	-0.4
COc1ccc(-c2ccc([C@@H]3[C@@H](C#N)N(C(=O)CN(C)C)[C@@H]3CO)cc2)cc1	1.8
COc1cccc(-c2ccccc2[C@H]2[C@@H](C#N)N(C(=O)Cc3ccccc3)[C@H]2CO)c1	0.95
CCCNC(=O)[C@H]1[C@H](CO)[C@H]2Cn3c(cccc3=O)[C@H]2N1Cc1cccc(F)c1	0.25
CN1CCCCN2[C@H](C1)[C@H](c1ccc(-c3ccc(F)cc3)cc1)[C@@H]2CO	0.11
CN(C)C(=O)c1cccc(-c2ccc([C@@H]3[C@@H](C#N)N(C(=O)C4CC4)[C@H]3CO)cc2)c1	0.87
SMILES	IDE exosite FP
O=C(Nc1ccccc1F)N1CC(=O)N2[C@H](CO)[C@@H](c3ccc(C#Cc4ccccc4)cc3)[C@H]2C1	-0.57
O=C(c1ccncc1)N1CC(=O)N2[C@@H](CO)[C@@H](c3ccc(-c4ccccc4F)cc3)[C@@H]2C1	-1.6
CN(C)CC#Cc1ccc([C@@H]2[C@H]3CN(C(=O)C4CCC4)CCCCN3[C@H]2CO)cc1	0.92
COc1cccc(-c2ccc([C@H]3[C@H]4CN(C(=O)CN5CCOCC5)CC(=O)N4[C@H]3CO)cc2)c1	-3
CCS(=O)(=O)N1CC2(CN(Cc3ccccc3F)[C@@H](CO)c3[nH]c4cc(OC)ccc4c32)C1	-0.44
CN(C)CC(=O)N1[C@H](CO)[C@H](c2ccc(-c3ccccc3F)cc2)[C@@H]1C#N	0.68
O=C(c1ccc(F)cc1)N1C[C@@H]2N[C@H](C1)C2c1ccc(-c2cccnc2)cc1 (some centres not stated)	-0.19
